# Measurements as given in PubChem BioAssay (NCATS).
# Calls of active or inactive are those of the source. The call rests on the fitted dose curve.
# Biological target: Tumor susceptibility gene 101 protein (Homo sapiens) (UniProt Q99816)
# Test: qHTS Validation Assay for Iinhibitors of HIV-1 Budding by Blocking the Interaction of PTAP/TSG101 (AID 485342)
# Conditions: TSG101-PTAP binding, fluorescence polarization, 4-point titration; series mostly up to 115 µM
# Excerpt: NIH Molecular Libraries Probe Production Network [MLPCN]
# NIH Chemical Genomics Center [NCGC]
# PI Name: Dr. Eric Freed, NCI
# Stages of the HIV-1 replication cycle, specifically virus assembly and release, provide underexploited targets for the development of novel antiviral inhibitors. The late stages of HIV-1 replication are mediated by the Gag precursor protein, Pr55Gag. Expression of Pr55Gag is both necessary and sufficient for the production of virus-like particles from Gag-expressing cells. The Gag protein hijacks key host proteins involved in endocytic machinery of the host cell to promote endosomal processing and viral budding. The budding process requires a direct interaction between a […] (PTAP) motif in the p6 domain of Gag and the cellular endosomal sorting protein known as Tsg101. In this way, the Gag PTAP motif promotes the host cells to recruit viral particles to the plasma membrane where the new viral particles are released, effectively turning the host cells into viral factories. A fluorescence anisotropy assay has been developed to quantitatively measure the PTAP-Tsg101 interaction which can be used to screen for inhibitors of this interaction.
# NCGC Assay Protocol Summary:
# Two uL of the Tsg101 binding domain in buffer (10 mM HEPES pH 7.5; 0.15 M NaCl, 0.01% Tween 20; 3 mM EDTA;0.1 mM TCEP) was dispensed into Greiner black MB 1536-well plates (final concentration 10 uM). Then, 23 nL of compounds or DMSO were delivered to each well using a pin tool. Finally, 2 uL of a FITC-labeled peptide containing the PTAP motif (1) in the same buffer was dispensed (50 nM final concentration) and the binding was allowed to proceed for 20 min. at r.t. Fluorescent polarization was determined using FITC excitation and polarized emission filters on a Perkin Elmer Viewlux.
# Keywords: Tsg101, PTAP, Gag, HIV, fluorescent polarization, MLSMR, MLPCN, NIH Roadmap, qHTS, NCGC
# Sequence of Tumor susceptibility gene 101 protein (Homo sapiens) (Q99816 whole entry, looked up): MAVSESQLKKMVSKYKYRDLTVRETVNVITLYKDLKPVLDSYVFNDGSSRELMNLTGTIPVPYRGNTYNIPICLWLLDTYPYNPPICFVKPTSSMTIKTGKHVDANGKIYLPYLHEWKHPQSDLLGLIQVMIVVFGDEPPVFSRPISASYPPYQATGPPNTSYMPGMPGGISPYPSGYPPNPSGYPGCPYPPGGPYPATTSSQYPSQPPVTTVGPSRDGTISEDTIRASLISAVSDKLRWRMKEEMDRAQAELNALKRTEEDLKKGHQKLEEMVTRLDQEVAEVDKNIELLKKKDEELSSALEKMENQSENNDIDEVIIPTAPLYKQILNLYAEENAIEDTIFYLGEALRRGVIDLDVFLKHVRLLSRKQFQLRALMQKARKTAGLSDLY
row,Compound,outcome
1,CC(CCc1ccccc1)NCC(O)c1ccc(O)c(C(N)=O)c1 (stereo not given),inactive
2,CN1C2CCC1CC(OC(=O)c1c[nH]c3ccccc13)C2 (stereo not given),inactive
3,C[N+]1(CCCCC[N+]2(C)CCCC2)CCCC1,inactive
4,CC1(C)CCC(NC(=O)[C@@H](N)CCC(=O)O)CC1,inactive
5,CNCCC(Oc1ccccc1C)c1ccccc1 (stereo not given),inactive
6,C[C@]12CC[C@@H]3c4ccc(O)cc4CC[C@H]3[C@@H]1CC[C@@H]2O,inactive
7,N[C@@H](Cc1cnc[nH]1)C(=O)O,inactive
8,CC(C)C[C@H]1C(=O)N2CCC[C@H]2[C@]2(O)O[C@](NC(=O)[C@@H]3C=C4c5cccc6[nH]c(Br)c(c56)C[C@H]4N(C)C3)(C(C)C)C(=O)N12,inactive
9,COc1cc2c(cc1O)CC[C@@H]1[C@@H]2CC[C@]2(C)[C@@H](O)CC[C@@H]12,inactive
10,C1CCc2nnnn2CC1,inactive
11,CC[C@H](C)C(=O)O[C@H]1CCC=C2C=C[C@H](C)[C@H](CC[C@@H]3C[C@@H](O)CC(=O)O3)[C@H]21,inactive
12,N[C@H](CO)C(=O)O,inactive
13,CCC(NC(C)C)C(O)c1ccc(O)c(O)c1 (stereo not given),inactive
14,O=C1CCC(c2ccc(-n3ccnc3)cc2)=NN1,inactive
15,Nc1cc(Cl)c(NC2=NCCN2)c(Cl)c1,inactive
16,C[C@@H]1C(=O)NC2=Nc3cccc(Cl)c3CN21,inactive
17,CC(=O)O[C@H]1C[C@@H]2CC[C@@H]3[C@H](CC[C@@]4(C)[C@H]3C[C@H]([N+]3(C)CCCCC3)[C@@H]4OC(C)=O)[C@@]2(C)C[C@@H]1[N+]1(C)CCCCC1,inactive
18,CCCC1O[C@@H]2C[C@H]3[C@@H]4CCC5=CC(=O)C=C[C@]5(C)[C@H]4[C@@H](O)C[C@]3(C)[C@]2(C(=O)CO)O1 (stereo not given in full),inactive
19,O=C(O)c1cc2cc(Cc3cccnc3)ccc2o1,inactive
20,COc1cc(NS(C)(=O)=O)ccc1Nc1c2ccccc2nc2ccccc12,inactive
21,CC(C)COC(=O)OCN1C(=O)CN(CCN2CC(=O)N(COC(=O)OCC(C)C)C(=O)C2)CC1=O,inactive
22,CCCn1c(=O)[nH]c(=O)c2[nH]cnc21,inactive
23,COC(=O)[C@H]1[C@H]2C[C@H]3c4[nH]c5ccccc5c4CCN3C[C@H]2CC[C@@H]1O,inactive
24,CNCCC=C1c2ccccc2CCc2ccccc21,inactive
25,Oc1ccc(O)cc1,inactive
